From PubChem BioAssay (EPA / NIEHS)
Active and inactive are the calls of the source. How the source made its calls: active means hit-call score of the fitted dose curve at least 0.9, where 1 is the maximum; inactive means score below 0.9.

What was measured:
[1] = APR_HepG2_NuclearSize_72hr: Apredica 72-hour HepG2 Assay for Nuclear Size (AID 2282925); conditions: high-content imaging, actives raise or lower the signal
In short: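 Nuclear size was read by high-content imaging of Hoechst 33342 stain after formaldehyde fixation. Compounds ran 72 h on HepG2 at 0.39 to 200 uM, with final DMSO 0.5% v/v. Curves fitted both directions relative to DMSO control.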

[2] = ATG_CRE_CIS: Attagene CIS-FACTORIAL HepG2 Assay for human cAMP Responsive Element (CRE) binding protein 3 (AID 2282926); conditions: HepG2 CRE cis-reporter, Attagene multiplexed mRNA; actives raise or lower the signal
In short: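 Cells carrying cis-regulated reporter constructs respond through their own endogenous factors. After 24 h treatment, RNA is reverse-transcribed, amplified, labelled and sized by capillary electrophoresis; up- and down-regulation are both scored against vehicle.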

[3] = target: CCAAT/enhancer-binding protein beta (Homo sapiens) (UniProt P17676); assay: ATG_C_EBP_CIS: Attagene CIS-FACTORIAL HepG2 Assay for human CCAAT/Enhancer Binding Protein (C/EBP) beta (AID 2282927); conditions: HepG2 Attagene cis-factorial transcription factor reporter; actives raise or lower the signal
In short: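 Endogenous C/EBPb-driven reporter transcripts measured in transfected human HepG2 cells at 24 h via RT-PCR and capillary electrophoresis of labelled fragments. Activity fitted in both directions relative to DMSO baseline.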

[4] = ATG_CMV_CIS: Attagene CIS-FACTORIAL HepG2 Assay for human CMV (Internal Marker) (AID 2282928); conditions: HepG2 CMV promoter reporter, transcription factor profiling; actives raise or lower the signal;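 further: endpoint acts as a background internal control marker rather than a target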
In short: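 Bidirectional fits against DMSO are applied to reporter mRNA, read by RT-PCR with capillary electrophoresis, from HepG2 cells exposed 24 h. The endpoint serves as an internal CMV background marker within the cis-factorial reporter panel.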

[5] = ATG_DR4_LXR_CIS: Attagene CIS-FACTORIAL HepG2 Assay for human Liver X Receptor (LXR), DR4 submotif (AID 2282929); conditions: HepG2 Attagene DR4 cis-reporter, mRNA transcription; actives raise or lower the signal
In short: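 Endogenous factor activity at a DR4 cis-element is read as reporter mRNA in transiently transfected HepG2 cells. Exposure lasts 24 h; transcripts are amplified, fluorescently labelled and sized by capillary electrophoresis, with DMSO as baseline.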

[6] = target: Aryl hydrocarbon receptor (Homo sapiens) (UniProt P35869); assay: ATG_Ahr_CIS: Attagene CIS-FACTORIAL HepG2 Assay for human Aryl Hydrocarbon Receptor (Ahr) (AID 2282930); conditions: HepG2 AhR cis-factorial reporter transcription; actives raise or lower the signal
In short: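 Reporter mRNA levels, quantified by RT-PCR and fluorescent capillary electrophoresis, reflect endogenous AhR transcriptional activity in HepG2 cells carrying transfected cis-promoter reporter constructs. Readout at 24 h post-dose; gain or loss fitted against DMSO baseline.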

[7] = ATG_AP_1_CIS: Attagene CIS-FACTORIAL HepG2 Assay for human Activator Protein 1 (AP-1) (AID 2282931); conditions: HepG2 Attagene cis-factorial AP-1 reporter mRNA; actives raise or lower the signal
In short: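 Fluorescence of labelled PCR fragments separated by capillary electrophoresis gives reporter mRNA levels. HepG2 with transfected cis-regulated reporter units, 24 h exposure; DMSO serves as baseline for bidirectional curve fits.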

[8] = target: Retinoic acid receptor alpha (Homo sapiens) (UniProt P10276); assay: ATG_DR5_RAR_CIS: Attagene CIS-FACTORIAL HepG2 Assay for human Retinoic Acid Receptor Alpha (RARE), DR5 submotif (AID 2282934); conditions: HepG2 Attagene cis-factorial RARE DR5 reporter, mRNA; actives raise or lower the signal
In short: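 Reporter transcripts from a DR5-regulated unit, measured via RT-PCR plus capillary electrophoresis, reflect endogenous RAR activity in transiently transfected human HepG2 liver cells. Exposure lasted 24 h; gain or loss of signal scored against DMSO.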

[9] = target: Transcription factor E2F1 (Homo sapiens) (UniProt Q01094); assay: ATG_E2F_CIS: Attagene CIS-FACTORIAL HepG2 Assay for human E2F Transcription Factor 1 (AID 2282935); conditions: HepG2 Attagene cis-reporter, E2F reporter RNA transcripts; actives raise or lower the signal
In short: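 Gain or loss of reporter transcript, fitted against DMSO, reflects E2F1-driven transcription. Transiently transfected HepG2 dosed 24 h before RNA isolation. Quantified by fluorescent RT-PCR products separated by capillary electrophoresis.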

[10] = ATG_E_Box_CIS: Attagene CIS-FACTORIAL HepG2 Assay for human Enhancer Box (E-box) (AID 2282936); conditions: HepG2 E-box cis-reporter transcription, actives raise or lower the signal
In short: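 E-box-driven reporter transcripts measured in transiently transfected HepG2 after 24 h exposure: RNA reverse-transcribed, PCR-amplified, fluorescently labelled, digested and resolved by capillary electrophoresis. Gain or loss relative to DMSO.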

[11] = ATG_M_61_CIS: Attagene CIS-FACTORIAL HepG2 Assay for M61 Transcription Factor (Internal Marker) (AID 2282937); conditions: HepG2 Attagene CIS-FACTORIAL M61 internal marker reporter; actives raise or lower the signal
In short: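 This endpoint serves as an internal background control within a multiplexed HepG2 cis-reporter panel. Cells are exposed for 24 h; reporter mRNA is amplified, fluorescently labelled and sized by capillary electrophoresis, with DMSO as negative control.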

[12] = ATG_EGR_CIS: Attagene CIS-FACTORIAL HepG2 Assay for human Early Growth Response 1 (EGR1) (AID 2282938); conditions: HepG2 Attagene CIS-FACTORIAL EGR reporter mRNA; actives raise or lower the signal
In short: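 HepG2, transient MRTU transfection (cis promoters), 24 h compound. RNA → RT (oligo-dT) → PCR → 6-FAM labelling → HpaI cut → CE fluorescence. Bidirectional fit, DMSO baseline.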

[13] = ATG_M_19_CIS: Attagene CIS-FACTORIAL HepG2 Assay for M19 Transcription Factor (Internal Marker) (AID 2282939); conditions: HepG2 Attagene CIS-FACTORIAL M19 internal marker reporter; actives raise or lower the signal
In short: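 Transfect HepG2 with MRTU reporter library → dose chemical, 24 h → isolate total RNA, reverse-transcribe with oligo(dT) → PCR, 6-FAM label, HpaI cut (2 h, 37 C) → capillary electrophoresis. Bidirectional fit vs DMSO.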

[14] = ATG_ERE_CIS: Attagene CIS-FACTORIAL HepG2 Assay for Estrogen Response Element (ERE) (AID 2282940); conditions: HepG2 ERE cis-reporter, Attagene RNA transcript; actives raise or lower the signal
In short: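 Transient MRTU transfection of human HepG2; cis-element promoters; 24 h dosing; total RNA → RT (oligo dT) → PCR → 6-FAM primer extension → HpaI digest → CE fluorescence. Bidirectional fit, DMSO baseline.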

[15] = ATG_Ets_CIS: Attagene CIS-FACTORIAL HepG2 Assay for human Erythroblast Transformation Specific (ETS) (AID 2282941); conditions: HepG2 ETS cis-reporter transcription, actives raise or lower the signal
In short: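 Endogenous transcription factor activity read as reporter mRNA via RT-PCR and capillary electrophoresis, with gain or loss fitted bidirectionally against DMSO. Human HepG2 liver cells, transiently transfected CIS reporter constructs, 24 h exposure.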

[16] = target: Hepatocyte nuclear factor 3-beta (Homo sapiens) (UniProt Q9Y261); assay: ATG_FoxA2_CIS: Attagene CIS-FACTORIAL HepG2 Assay for human Forkhead box A2 (FOXA2) (AID 2282942); conditions: HepG2 cis-reporter transcription factor activity, 24 h; actives raise or lower the signal
In short: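 Cells: HepG2, transient multiplex reporter transfection. Exposure 24 h. Detection: reporter-specific RT-PCR, fluorescent labelling, restriction digest, capillary electrophoresis. Analysis: bidirectional curve fit, DMSO as negative control.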

[17] = ATG_FoxO_CIS: Attagene CIS-FACTORIAL HepG2 Assay for human Forkhead box O (FoxO) (AID 2282943); conditions: HepG2 Attagene cis-reporter, FoxO element, mRNA; actives raise or lower the signal
In short: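 Endogenous transcription factor activity read from multiplexed cis-promoter reporter transcripts in transiently transfected HepG2, 24 h after dosing. Reporter RNA measured via RT-PCR plus capillary electrophoresis of FAM-labeled products; gain or loss relative to DMSO.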

[18] = ATG_GATA_CIS: Attagene CIS-FACTORIAL HepG2 Assay for human GATA Binding Protein (AID 2282944); conditions: HepG2 GATA cis-element reporter, Attagene multiplex mRNA; actives raise or lower the signal
In short: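 Transient MRTU transfection, HepG2, 24 h compound exposure. Total RNA → oligo(dT) RT → PCR → 6-FAM primer extension → HpaI cut → CE. Bidirectional fit vs DMSO.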

[19] = ATG_AP_2_CIS: Attagene CIS-FACTORIAL HepG2 Assay for human Activator Protein 2 (AP-2) (AID 2282932); conditions: HepG2 AP-2 cis-reporter, Attagene transcription factor profiling; actives raise or lower the signal
In short: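 Endogenous transcription factor activity is reported through transfected multiplex reporter constructs in HepG2, after 24 h of compound exposure. Transcripts were quantified by RT-PCR and capillary electrophoresis of fluorescent fragments. Bidirectional fit against DMSO.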

[20] = ATG_BRE_CIS: Attagene CIS-FACTORIAL HepG2 Assay for human Bone Morphogenetic Protein (BMP) Response Element (BRE) (AID 2282933); conditions: HepG2 BMP response element reporter, Attagene transcription factor profiling; actives raise or lower the signal
In short: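 Transient MRTU transfection of human HepG2 liver cells; 24 h compound treatment; total RNA isolated, reverse-transcribed, PCR-amplified, 6-FAM labelled, HpaI-cut, capillary electrophoresis. DMSO = negative control/baseline, bidirectional fit.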

Measured: AC50

CCAAT/enhancer-binding protein beta (Homo sapiens), sequence (P17676 whole entry, looked up, the tested form may be a part): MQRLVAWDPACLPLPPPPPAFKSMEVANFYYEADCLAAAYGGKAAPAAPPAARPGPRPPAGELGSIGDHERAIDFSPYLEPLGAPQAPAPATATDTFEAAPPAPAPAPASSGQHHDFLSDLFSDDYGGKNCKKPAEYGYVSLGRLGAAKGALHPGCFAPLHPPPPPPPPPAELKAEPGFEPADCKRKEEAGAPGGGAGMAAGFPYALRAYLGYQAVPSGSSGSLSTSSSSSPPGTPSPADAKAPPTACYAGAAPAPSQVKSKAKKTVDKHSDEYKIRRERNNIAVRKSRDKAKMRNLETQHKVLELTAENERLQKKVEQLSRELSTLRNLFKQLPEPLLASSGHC
Hepatocyte nuclear factor 3-beta (Homo sapiens), sequence (Q9Y261 whole entry, looked up): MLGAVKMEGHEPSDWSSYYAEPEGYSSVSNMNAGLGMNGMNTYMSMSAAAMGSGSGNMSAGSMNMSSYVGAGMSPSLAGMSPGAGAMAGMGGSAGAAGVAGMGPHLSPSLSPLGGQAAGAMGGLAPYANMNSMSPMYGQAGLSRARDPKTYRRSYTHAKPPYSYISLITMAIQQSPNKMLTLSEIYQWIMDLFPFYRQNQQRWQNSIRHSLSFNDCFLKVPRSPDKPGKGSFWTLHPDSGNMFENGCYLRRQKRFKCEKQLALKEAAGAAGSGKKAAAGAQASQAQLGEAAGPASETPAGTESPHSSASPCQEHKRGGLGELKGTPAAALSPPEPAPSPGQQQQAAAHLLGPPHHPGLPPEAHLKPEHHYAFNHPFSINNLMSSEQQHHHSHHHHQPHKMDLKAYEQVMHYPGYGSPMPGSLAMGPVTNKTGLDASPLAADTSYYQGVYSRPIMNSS
Aryl hydrocarbon receptor (Homo sapiens), sequence (P35869 whole entry, looked up): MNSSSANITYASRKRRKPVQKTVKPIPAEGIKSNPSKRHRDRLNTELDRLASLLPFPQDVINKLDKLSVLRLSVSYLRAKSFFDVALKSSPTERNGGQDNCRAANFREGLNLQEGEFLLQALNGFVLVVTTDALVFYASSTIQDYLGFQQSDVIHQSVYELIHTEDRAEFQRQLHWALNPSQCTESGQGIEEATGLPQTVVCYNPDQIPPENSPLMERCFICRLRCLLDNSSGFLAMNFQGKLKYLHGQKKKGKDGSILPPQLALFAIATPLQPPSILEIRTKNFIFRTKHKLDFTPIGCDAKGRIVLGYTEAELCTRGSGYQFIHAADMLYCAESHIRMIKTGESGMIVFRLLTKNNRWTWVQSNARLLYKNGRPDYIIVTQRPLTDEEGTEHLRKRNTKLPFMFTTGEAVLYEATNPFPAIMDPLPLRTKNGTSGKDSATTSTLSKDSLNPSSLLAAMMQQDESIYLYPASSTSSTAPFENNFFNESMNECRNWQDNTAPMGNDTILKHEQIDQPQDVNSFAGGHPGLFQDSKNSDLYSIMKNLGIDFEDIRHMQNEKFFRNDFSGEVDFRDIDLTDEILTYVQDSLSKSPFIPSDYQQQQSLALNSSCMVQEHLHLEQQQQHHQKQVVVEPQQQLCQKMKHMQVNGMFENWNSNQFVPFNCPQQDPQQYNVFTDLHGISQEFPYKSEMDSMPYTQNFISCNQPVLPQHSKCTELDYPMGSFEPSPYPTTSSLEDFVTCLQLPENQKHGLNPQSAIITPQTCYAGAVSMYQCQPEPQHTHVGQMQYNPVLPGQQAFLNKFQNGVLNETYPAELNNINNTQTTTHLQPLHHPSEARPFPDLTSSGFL
Retinoic acid receptor alpha (Homo sapiens), sequence (P10276 whole entry, looked up): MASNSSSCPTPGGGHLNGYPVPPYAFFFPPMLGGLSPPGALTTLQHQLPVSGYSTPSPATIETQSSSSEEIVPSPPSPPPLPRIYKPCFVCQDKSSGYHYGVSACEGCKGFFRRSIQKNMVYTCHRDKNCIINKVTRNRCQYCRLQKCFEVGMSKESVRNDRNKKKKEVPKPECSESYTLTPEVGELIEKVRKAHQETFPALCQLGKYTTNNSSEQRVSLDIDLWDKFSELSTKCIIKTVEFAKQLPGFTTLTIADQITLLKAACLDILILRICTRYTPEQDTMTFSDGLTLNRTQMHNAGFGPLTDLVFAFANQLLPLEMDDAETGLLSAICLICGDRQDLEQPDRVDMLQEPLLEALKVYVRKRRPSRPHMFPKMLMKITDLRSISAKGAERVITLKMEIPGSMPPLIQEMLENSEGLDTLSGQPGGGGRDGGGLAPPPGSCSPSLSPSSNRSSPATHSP
Transcription factor E2F1 (Homo sapiens), sequence (Q01094 whole entry, looked up): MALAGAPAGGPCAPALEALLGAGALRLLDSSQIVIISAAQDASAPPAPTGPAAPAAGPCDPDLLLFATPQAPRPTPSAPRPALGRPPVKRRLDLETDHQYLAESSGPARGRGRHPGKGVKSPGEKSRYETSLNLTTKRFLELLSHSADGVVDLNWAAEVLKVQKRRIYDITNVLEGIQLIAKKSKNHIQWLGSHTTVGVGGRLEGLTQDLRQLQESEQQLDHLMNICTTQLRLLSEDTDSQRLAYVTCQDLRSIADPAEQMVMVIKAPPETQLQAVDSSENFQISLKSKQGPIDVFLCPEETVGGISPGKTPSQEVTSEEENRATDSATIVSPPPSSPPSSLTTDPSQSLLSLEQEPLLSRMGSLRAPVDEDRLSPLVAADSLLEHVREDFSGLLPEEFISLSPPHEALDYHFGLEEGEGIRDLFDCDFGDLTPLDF

CNCc1cc(F)ccc1Oc1ccc(Cl)c(Cl)c1
active: [1] 103 µM
not listed: [19] | [20]
inactive: all other assays above

CC=Cc1ccc(O)c(OC)c1
active: [6] 73.5 µM
not listed: [20]
inactive: all other assays above

CCCCCCCCCCCC(=O)OC
not listed: [8] | [19]
inactive: all other assays above

Nc1ccccc1N
active: [2] 72.5 µM | [3] 54.2 µM | [4] 24.2 µM | [6] 1.41 µM | [7] 15.7 µM | [12] 53.8 µM
not listed: [19] | [20]
inactive: all other assays above

O=[N+]([O-])C(CO)(CO)CO
active: [6] 68.9 µM
inactive: all other assays above

Cc1nc(C)nc(N2C[C@@H](C)N(c3ccnc([C@@H](C)O)n3)[C@@H](C)C2)n1
active: [7] 23.1 µM
not listed: [20]
inactive: all other assays above

CCCCCC(=O)O
active: [6] 82.2 µM
not listed: [19] | [20]
inactive: all other assays above
